Measured values from PubChem BioAssay AID594 (National Center for Advancing Translational Sciences (NCATS), 2007).
The campaign covered roughly 59,000 compounds. About 30 (0.05%) were called active. Cut-off read from the data, not from the text of the source: active = max dye-equivalent concentration above about 11 nM; inconclusive = between about 1.1 nM and that limit; inactive = weaker than that. Shown is part of a subset that was picked to be rich in actives.

Experiment: qHTS Assay for Spectroscopic Profiling in Rhodamine Spectral Region
Conditions: Rhodamine-region fluorescence, 547/598 nm, Tris buffer; stronger effect = higher value
From the text: NIH Molecular Libraries Screening Centers Network [MLSCN] NIH Chemical Genomics Center [NCGC] […] Occasionally, the artifactual effect may originate from the compound#s own spectral or other biophysical properties which generally tend to track its assay concentration. Pre-screening/profiling the library with respect to the compounds# spectral properties should help one exclude false positives early on. While the most informative fluorescent profiling data set is obtained by performing a full excitation and emission scan of each well by using a monochromator-based plate reader, such an approach is practical only on a very limited scale as scanning each well requires long time. An alternative approach, applied here, is to perform plate reader scans using selected excitation and emission wavelength pairs to generate a multidimensional relational database that correlates compound concentration and the respective relative fluorescence intensity at a given wavelength set. A standard curve of rhodamine present on each plate as six-point concentration series, was used to compute a normalized fluorescence response, termed dye-equivalent concentration, for each compound at each concentration.
NCGC Assay Protocol Summary: Buffer: 100 mM Tris buffer, pH 8.0 Dye standard plate: The wells in columns 1 through 4 of a Kalypsys polypropylene 1536-well compound plate were filled with standard solutions of fluorophore corresponding to the spectral region of interest. Solutions of rhodamine were placed in the following wells: E1, F1: 3 mM, E2, F2: 300 uM, E3, F3: 30 uM, E4, F4: zero (DMSO), G1, H1: 3 uM, G2, H2: […], G3, H3: 300 nM, G4, H4: zero (DMSO). Assay Steps: Six uL of buffer were dispensed to 1536-well Greiner black plates. Compounds and dye standards (23 nL) were transferred via Kalypsys PinTool. The plates were incubated for 15 min at room temperature, and then read on ViewLux (Perkin-Elmer) High-throughput CCD imager using 547 nm and 598 nm excitation and emission filter set. Keywords: NIH Roadmap, MLSCN, MLI, MLSMR, qHTS, NCGC, Rhodamine , Fluorescent Profiling.

| Structure (SMILES) | max dye-equivalent concentration |
| --- | --- |
| FC(F)(F)c1ccccc1-c1cc(NCc2ccccc2)ncn1 | inactive |
| CCc1ccccc1NC(=O)CSc1nnc([C@@H](NC(=O)OC(C)(C)C)C(C)CC)o1 (stereo partly specified) | inactive |
| Cc1nc2nc(CSc3nc4ccccc4s3)cc(=O)n2[nH]1 | inactive |
| COCCn1c(=O)c(CCc2ccccc2)nc2cnc(N3CCNCC3)nc21 | inactive |
| O=C(c1cc(C(F)(F)F)cc(C(F)(F)F)c1)N1CCC[C@@]2(CCN(c3ccccn3)C2)C1 | inactive |
| CCOC(=O)Cc1c(C)nc2c(C#N)c(C)nn2c1C | inactive |
| CC(C)(O)C#Cc1ccc(C(=O)N2CCC(C(N)=O)(N3CCCCC3)CC2)cc1 | inactive |
| CCOC(=O)CN1CC23C=CC(O2)C(C(=O)Nc2ccc(F)cc2)C3C1=O (stereo unspecified) | inactive |
| COc1ccc(C(CNC(=O)c2cccnc2SC)N2CCOCC2)cc1 (stereo unspecified) | inactive |
| CCOC(=O)COc1ccc(Cl)cc1C1NC(=O)NC(C)=C1C(C)=O (stereo unspecified) | inactive |
| CCNc1nc(N)nc(Oc2ccc(OCC)nn2)n1 | inactive |
| Cc1cc(=O)cc(C)[nH]1 | inactive |
| O=c1[nH]c(-c2cccs2)nc2ccccc12 | inactive |
| COc1cc(OC)c(C(=O)Nc2ccc(N(C)C)cc2)cc1OC | inactive |
| CCN1CCN(C(=O)c2ccccc2N(C)S(=O)(=O)c2ccc(C)cc2)CC1 | inactive |
| NC(=O)CSc1oc(-c2cccs2)nc1S(=O)(=O)c1ccccc1 | inactive |
| Cc1ccsc1C(C(=O)NC1CCCCC1)N(C(=O)Cc1cccs1)C1CC1 (stereo unspecified) | inactive |
| CC(C)C[C@H](NC(=O)Nc1cccc(C(F)(F)F)c1)C(=O)O | inactive |
| Cn1c(=S)c2[nH]c(SCCCc3ccccc3)nc2n(C)c1=O | inactive |
| Clc1ccc(Nc2nc(-c3cccs3)cs2)nc1 | inactive |
| CN1CCN(c2ncc3nc(-c4ccc(Cl)cc4)c(=O)n(-c4ccccc4)c3n2)CC1 | inactive |
| COC(=O)NC1(C(F)(F)F)NC(=O)N(C2CCCCC2)C1=O (stereo unspecified) | inactive |
| CC(=O)c1c(C)c[nH]c1C | inactive |

| Structure (SMILES) | max dye-equivalent concentration |
| --- | --- |
| O=C(NCc1ccco1)c1sc2cccc(F)c2c1Cl | inactive |
| Cc1ccc(Cn2nnc3c(=O)n(CC(=O)N4CCCCC4)cnc32)cc1 | inactive |
| O=C(Nc1ccon1)c1sc2ccccc2c1Cl | inactive |
| Cc1ccc(C)c(NC(=O)C2CCCN2C(=O)OC(C)(C)C)c1 (stereo unspecified) | inactive |
| COCCNC(=O)CSc1nc2c(n1-c1ccccc1)CCCC2 | inactive |
| COc1ccc2[nH]c3c(=O)n(Cc4ccco4)cnc3c2c1 | inactive |
| O=C1OC(NC(=O)c2ccccc2)C(N2CCOCC2)=C1Cl (stereo unspecified) | inactive |
| O=C(O)[C@@H](O)Cc1ccccn1 | inactive |
| COc1ccc(CCNC(=O)CN2CCC(n3nnc4cc(F)ccc43)CC2)cc1OC | inactive |
| Cc1ccc2c(c1)c1ncn(CCC3=CCCCC3)c(=O)c1n2C | inactive |
| CC(=O)c1cccc(NC(=O)N2CCCC2C(=O)NCCC(C)C)c1 (stereo unspecified) | inactive |
| COCCOC(=O)C1=C(C)Nc2nc(C)nn2C1c1ccccc1 (stereo unspecified) | inactive |
| O=C(Nc1ccccc1)Nc1ccccc1C(=O)NCc1ccco1 | inactive |
| C[C@H](NC(=O)OC(C)(C)C)c1nnc(SCC(=O)Nc2ccc(Br)cc2)o1 | inactive |
| CCOc1ccc(CN(Cc2ccco2)C(c2cccs2)c2nnnn2C(C)(C)C)cc1 (stereo unspecified) | inactive |
| Cn1c(=O)c2c(ncn2CC(=O)N2CCN(c3ccccc3)CC2)n(C)c1=O | inactive |
| O=C(C1CCC(C(=O)N2CCCC2)CC1)N1CCCC1 (stereo unspecified) | inactive |
| Cc1ccc(-n2nc3c(c2NC(=O)c2ccc4c(c2)OCO4)CSC3)c(C)c1 | inactive |
| Brc1ccc(Nc2c3c(nc4ncnn24)CCC3)cc1 | inactive |
| CCOc1ccc(-c2cn(S(=O)(=O)c3cccc4nsnc34)nc2N)cc1 | inactive |
| CN(c1ccc(C(=O)N2CCc3ccccc3C2)cc1)S(C)(=O)=O | inactive |
| COc1ccc(S(=O)(=O)NC2(C(F)(F)F)N=C3SCCN3C2=O)cc1 (stereo unspecified) | inactive |
| COc1ccc(Cl)cc1S(=O)(=O)Nc1cccc(C(=O)O)c1 | inactive |

| Structure (SMILES) | max dye-equivalent concentration |
| --- | --- |
| O=C(CN1CCN(S(=O)(=O)/C=C/c2ccccc2)CC1)NC(=O)NCc1ccco1 | inactive |
| CC1CC(c2ccccc2)n2nc(NC(=O)c3cccs3)nc2N1 (stereo unspecified) | inactive |
| CC1(C)Cc2c(C#N)c(SCc3nc4ccccc4[nH]3)nc(N3CCOCC3)c2CO1 | inactive |
| O=C(O)c1cscn1 | inactive |
| O=C(c1cnccn1)N1CCC2(CCCN(Cc3ccccc3)C2)CC1 | inactive |
| CCc1cccc2c3c([nH]c12)C(CC)(CC(=O)O)OCC3 (stereo unspecified) | inactive |
| COc1ccc(N=Cc2c(O)[nH]c3ccccc23)cc1OC | inactive |
| CCCCc1nccn1CCn1ccnc1CCCC | inactive |
| COc1ccc(CCNC(=O)c2cc3sccc3n2C)cc1OC | inactive |
| CCC(c1nnnn1Cc1ccccc1)N(Cc1cc2cc(OC)ccc2[nH]c1=O)CC1CCCO1 (stereo unspecified) | inactive |
| O=C(OCC(O)C(O)COC(=O)c1ccccc1)c1ccccc1 (stereo unspecified) | inactive |
| COc1ccc(CC(=O)Nc2nc3n(n2)C(c2ccccc2)CC(=O)N3)cc1OC (stereo unspecified) | inactive |
| CCOC(=O)C1=C(CNC2CCCCC2)NC(=O)NC1c1cc(C)ccc1C (stereo unspecified) | inactive |
| Cc1ccc(CC2CC(=O)N(c3ccc4c(c3)OCCO4)C2=O)cc1 (stereo unspecified) | inactive |
| CC1CCCC(NC(=O)CN2CCN(Cc3ccc(Cl)cc3)C2=O)C1C (stereo unspecified) | inactive |
| c1ccc2c(CNn3cnnc3)cccc2c1 | inactive |
| Cc1ccc(C(=O)Nc2ccccc2C(=O)NC2CCCCC2)cc1S(=O)(=O)N1CCOCC1 | inactive |
| Oc1ccc(Cn2cc[nH]c2=S)cc1 | inactive |
| COc1ccc(-c2cc3ccc(OCc4nn[nH]n4)cc3oc2=O)cc1 | inactive |
| O=S(=O)(NCc1cccnc1)c1ccc(Br)s1 | inactive |
| O=C(COc1ccc(F)cc1)N(CC1=CCS(=O)(=O)C1)c1ccccc1 | inactive |
| S=c1[nH]nc(SCc2ccccc2Cl)c2[nH]cnc12 | inactive |
| CCOc1ccc(NCCC(=O)c2ccc3c(c2)OCO3)cc1 | inactive |

| Structure (SMILES) | max dye-equivalent concentration |
| --- | --- |
| Cc1ccc(C)c(S(=O)(=O)N2CC(=O)Nc3ccccc32)c1 | inactive |
| CCOCCN(C=O)c1cccc(OC)c1 | inactive |
| O=C(CN(CC1CCCO1)C(=O)CNS(=O)(=O)c1ccccc1)NCc1ccccc1 (stereo unspecified) | inactive |
| O=C(CNS(=O)(=O)c1cccc(C(F)(F)F)c1)Nc1ccccc1F | inactive |
| COc1ccc2oc(=O)c(C(=O)N3CCN(c4ccccc4F)CC3)cc2c1 | inactive |
| COCCn1c(=O)c(-c2cccs2)nc2cncnc21 | inactive |
| C=CCc1cccc2cc(C(=O)N3CCN(C(=O)OCC)CC3)c(=O)oc12 | inactive |
| CCN(CC)CCNC(=O)C1c2ccccc2C(=O)N(C)C1c1cn(C)c2ccccc12 (stereo unspecified) | inactive |
| CCOC(=O)c1c(C)c(C(=O)NCCc2ccc(S(N)(=O)=O)cc2)c(C)n1CC | inactive |
| Cc1cc(=O)oc(C)c1C(=O)NC1CC(C)(C)NC(C)(C)C1 | inactive |
| COc1ccc2[nH]c3cc4c(=O)c5cc(OC)ccc5[nH]c4cc3c(=O)c2c1 | inactive |
| CCOc1nc(-c2ccc(OC)cc2)ccc1-c1noc(-c2cc(OC)c(OC)c(OC)c2)n1 | inactive |
| O=C1CCCc2c1[nH]c1ccc(Br)cc21 | inactive |
| COc1cc(Cl)c(C)cc1NC(=O)CSc1nnc(-c2cccnc2)n1Cc1ccco1 | inactive |
| CC(=O)O[C@]1(C(C)=O)CC[C@@H]2[C@@H]3C=C(C)C4=CC(=O)CC[C@@]4(C)[C@H]3CC[C@]21C | inactive |
| Cn1c(=O)c2c(nc(N3CCCCCC3)n2CC(O)COc2ccc(Cl)cc2)n(C)c1=O (stereo unspecified) | inactive |
| Cc1ccc(SCc2cc(=O)[nH]c(N3CCCCC3)n2)cc1 | inactive |
| CC(C)C(c1nnnn1CCc1ccccc1)N1CCN(C(=O)c2ccco2)CC1 (stereo unspecified) | inactive |
| C/C(=C(\C#N)C(=O)NCCCN1CCOCC1)N(C)C | inactive |
| C/C(=N\O)C1(C)N(O)C(C)(C)C(c2ccc(Br)cc2)=[N+]1[O-] (stereo unspecified) | inactive |
| Cn1c(SCC(=O)Nc2cccc(O)c2)nnc1-c1ccc(S(=O)(=O)N2CCOCC2)cc1 | inactive |
| O=C(CCn1c(=O)oc2ccccc21)Nc1ccon1 | inactive |
| CCn1c(-c2cc(OC)ccc2OC)csc1=Nc1c(C)n(C)n(-c2ccccc2)c1=O | inactive |

| Structure (SMILES) | max dye-equivalent concentration |
| --- | --- |
| C[C@]1(O)CC[C@H]2[C@H]3CC=C4N5CCN=C5CC[C@@]4(C)[C@H]3CC[C@@]21C | inactive |
| O=C(c1cc(C(F)(F)F)cc(C(F)(F)F)c1)N1CCC2(CCCN(c3ccccn3)C2)CC1 | inactive |
| CC(C)OC(=O)C(C#N)c1nc2ccccc2nc1N1CCN(Cc2ccccc2)CC1 (stereo unspecified) | inactive |
| CCCC1CC(C)(C(=O)Cn2[nH]c(=O)ccc2=O)OC1=O (stereo unspecified) | inactive |
| CCOC(=O)c1cc2cc(C)ccc2[nH]1 | inactive |
| Cc1cc(=O)n2nc(N3CCCC3C(=O)NCCCN3CC(C)CC(C)C3)sc2n1 (stereo unspecified) | inactive |
| Cc1ccc2nc(NCCCNC(=O)c3cnccn3)c(C#N)cc2c1 | inactive |
| O=C(c1csnn1)N1CCC[C@@]2(CCN(c3cccc(-c4ccccc4)c3)C2)C1 | inactive |
| O=S(=O)(c1ccc(Sc2nnc3ccccn23)nc1)N1CCOCC1 | inactive |
| COCCNC(=O)CN(C(=O)CCC(=O)Nc1cc(C)on1)c1ccc(C)cc1C | inactive |
| CCN(CCCNC(=O)C1CCN(S(=O)(=O)c2cnc[nH]2)CC1)c1ccccc1 | inactive |
| COc1ccc(CNC(=O)c2c(C)cc(=O)oc2C)cc1OC | inactive |
| O=C(O)c1c(Br)c(Br)c(Br)c(Br)c1C1c2ccc(O)cc2Oc2cc(O)ccc21 | 11 nM (active) |
| COc1cc(C2C(C(=O)c3sc(C)nc3C)=C(O)C(=O)N2CCN(C)C)cc(OC)c1OC (stereo unspecified) | inactive |
| CC1Cc2ccccc2N1C(=O)CSc1nc2ccccc2o1 (stereo unspecified) | inactive |
| CN(C)CCCNc1c2c(c(C#N)c3nc4ccccc4n13)CCC2 | inactive |
| OCCCNC(c1ccccc1)c1ccc(O)cc1 (stereo unspecified) | inactive |
| COCCn1c(=O)c(C)nc2cnc(N(C)C)nc21 | inactive |
| CCc1ccccc1NC(=O)CSc1nnc([C@@H](NC(=O)OC(C)(C)C)C(C)C)o1 | inactive |
